Screening results from PubChem.
Compounds with a hit are over-represented: about 0.83% of the library has one in this group of screens.
SRC2 inh: human SRC2 (NCOA2) inhibition. Q15596. HEK293 GAL4-SRC2 luciferase reporter, luminescence. inhibition, % at 9 µM. hit rate 0.17% among 370,000. AID 651957;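 active means inhibition above the mean inhibition of all tested compounds plus 3 SD, set per campaign, cut at about 52% in these data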;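 further: 0% = DMSO treated cells and 100% = cells given Gossypol at 36 µM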
SRC3 inh: human NCOA3 inhibition; AID 588352; inhibition, % at 3.6 µM; Q9Y6Q9; HEK293 GAL4-SRC3 luciferase reporter, luminescence; hit rate 0.17% among 360,000;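 active means inhibition above a per-campaign cutoff, the mean of all compounds plus 3 SD, cut at about 60% in these data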;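 further: 0% = DMSO-treated cells and 100% = gossypol-treated cells at 36 µM; higher means less SRC3-driven luciferase light from the GAL4 reporter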
Target sequence (Q9Y6Q9 whole entry, looked up, the tested form may be a part): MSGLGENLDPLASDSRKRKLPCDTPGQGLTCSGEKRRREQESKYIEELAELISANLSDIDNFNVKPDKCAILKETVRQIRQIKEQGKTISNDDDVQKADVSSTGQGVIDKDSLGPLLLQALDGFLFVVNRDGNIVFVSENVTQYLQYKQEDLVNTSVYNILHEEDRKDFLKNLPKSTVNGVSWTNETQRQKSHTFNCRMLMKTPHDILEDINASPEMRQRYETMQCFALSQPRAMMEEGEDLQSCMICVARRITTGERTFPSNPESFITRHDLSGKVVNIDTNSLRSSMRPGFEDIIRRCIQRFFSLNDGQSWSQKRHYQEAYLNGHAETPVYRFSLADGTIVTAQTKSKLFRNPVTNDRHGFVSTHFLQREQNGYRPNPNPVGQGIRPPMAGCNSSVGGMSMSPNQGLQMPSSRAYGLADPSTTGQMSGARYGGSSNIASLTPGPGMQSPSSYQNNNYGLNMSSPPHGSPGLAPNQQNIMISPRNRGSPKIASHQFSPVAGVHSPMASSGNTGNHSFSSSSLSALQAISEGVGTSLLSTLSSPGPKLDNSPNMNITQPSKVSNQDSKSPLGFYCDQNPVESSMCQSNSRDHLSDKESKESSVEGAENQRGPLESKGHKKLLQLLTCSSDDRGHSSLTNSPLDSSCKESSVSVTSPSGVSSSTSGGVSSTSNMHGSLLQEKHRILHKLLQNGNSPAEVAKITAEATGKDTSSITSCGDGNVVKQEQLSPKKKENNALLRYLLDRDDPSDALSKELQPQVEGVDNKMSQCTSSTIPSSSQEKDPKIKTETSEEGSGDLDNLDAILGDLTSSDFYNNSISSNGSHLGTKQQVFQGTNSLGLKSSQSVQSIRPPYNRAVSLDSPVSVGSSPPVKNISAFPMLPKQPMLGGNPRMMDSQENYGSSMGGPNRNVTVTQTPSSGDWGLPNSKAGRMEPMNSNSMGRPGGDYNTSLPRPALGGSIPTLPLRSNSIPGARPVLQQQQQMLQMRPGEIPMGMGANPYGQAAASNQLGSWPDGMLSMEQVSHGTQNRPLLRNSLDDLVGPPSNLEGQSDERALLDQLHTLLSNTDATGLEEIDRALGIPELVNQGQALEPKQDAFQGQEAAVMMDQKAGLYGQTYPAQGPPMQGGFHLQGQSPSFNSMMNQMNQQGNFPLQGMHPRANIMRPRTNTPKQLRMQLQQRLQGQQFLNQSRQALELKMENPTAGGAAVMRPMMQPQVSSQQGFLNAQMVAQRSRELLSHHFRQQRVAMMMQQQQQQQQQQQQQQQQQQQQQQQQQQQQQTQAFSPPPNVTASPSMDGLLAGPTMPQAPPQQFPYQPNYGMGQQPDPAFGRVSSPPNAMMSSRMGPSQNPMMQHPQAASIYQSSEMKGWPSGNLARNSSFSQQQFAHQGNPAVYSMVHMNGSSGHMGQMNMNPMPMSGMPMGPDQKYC
NR2F2 inh: NR2F2 (human) inhibition, primary screen. P24468. HEK293T NGFI-A luciferase reporter, luminescence. inhibition, % at 8.6 µM. hit rate 0.7% among 370,000. AID 686940;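 active means inhibition above a per-plate cutoff, mean inhibition of test wells between control levels plus 3 SD, cut at about 38% in these data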;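 further: cells cotransfected with COUP-TFII expression vector driving the NGFI-A reporter; 0% = median of COUP-TF2 test wells and 100% = reporter-only cells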
LRH-1 inv ag: NR5A2 inverse agonism in reporter assay | HEK293T StAR-luciferase reporter, LRH-1 transfected, 24 h | AID 602396 | inhibition, % at 3.6 µM | hit rate 0.13% among 360,000 | O00482;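 active means inhibition above the mean inhibition of all tested compounds plus 3 SD, cut at about 73% in these data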;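 further: 0% = DMSO wells and 100% = reporter-only cells lacking LRH-1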
NCOA1 inh: inhibits human SRC1 coactivator | Q15788 | HEK293 GAL4-SRC1 luciferase reporter, luminescence | inhibition, % at 3.6 µM | hit rate 0.12% among 360,000;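 active means inhibition above the campaign mean plus 3 SD, with each screening campaign given its own cutoff, cut at about 60% in these data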;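 further: 0% = DMSO treated cells and 100% = gossypol at 36 µM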
Numbers without * were called inactive; nt = no result shown.

SMILES	SRC2 inh	SRC3 inh	NR2F2 inh	LRH-1 inv ag	NCOA1 inh
CN(C)NC1=CC(=[N+]2CCCC2)CC(C)(C)C1	-4	24	-14	6	-2
CCCCC(=O)NC(c1ccc(C(C)C)cc1)c1ccc2cccnc2c1O (stereo unspecified)	25	68*	-5	7	42
COc1ccc(/C=C2\Sc3ccc(C(=O)NC4CC4)cc3N(C)C2=O)cc1OC	15	-22	-10	8	-6
S=C1Cc2ccccc2N1	67*	17	60*	64	-1
COC(=O)c1ccc(Cn2ccc3ccc(-c4ccc5ccn(Cc6ccc(C(=O)OC)cc6)c5c4)cc32)cc1	-5	nt	-8	nt	nt
CCN(CC)c1ccc(/C=N/Nc2nc(C)cc(=O)[nH]2)c(O)c1	46	84*	-2	33	81*
O=[N+]([O-])c1nn(-c2ccc3c(c2)OCCO3)n(O)c1=Nc1ccc(Cl)cc1	52	48	31	20	37
Cc1ccc(Cc2c(-c3ccco3)nc3c(C)cc(Br)cn23)cc1	-46	-36	7	36	-55
CC(C)=CC(O)C/C(C)=C/COc1ccc2ccc(=O)oc2c1 (stereo unspecified)	-15	63*	18	85*	46
O=S1(=O)c2c(cccc2N2CCC[C@@H]2CO)O[C@@H]2CCN1C2	15	nt	0	nt	nt
C=CCSc1nsc(NC(=O)Nc2ccc(F)cc2)n1	-1	55	54*	21	17
OC1(c2ccc(OC(F)F)cc2)CSC(=Nc2cccnc2)N1C1CC1 (stereo unspecified)	25	-7	57*	43	8
C[C@@H]1CCCN1c1cccc2c1S(=O)(=O)N1CC[C@H](C1)O2	4	nt	2	nt	nt
CCN(CC(=O)Nc1ccc(OC)cc1)C(=O)CSCC(=O)Nc1cc(C)on1	-8	79*	-1	-1	0
O=S1(=O)c2ccc(N3CC[C@@H](O)C3)cc2O[C@H]2CCN1C2	-15	nt	2	nt	nt
O=c1[nH]cnc2c1nnn2C1OC(CO)C(O)C1O (stereo unspecified)	23	61	-10	85*	41
Cn1c(=O)c2[nH]c(CCCCCc3nc4ccccc4[nH]3)nc2n(C)c1=O	4	-16	-4	7	-25
COC(=O)CC#C[C@H](C)[C@@H](NS(C)(=O)=O)C(C)(C)COCc1ccccc1	-1	nt	2	nt	nt
O=C(N/N=C/c1cc(Br)ccc1O)c1ccncc1	8	70*	-15	11	38
O=C(O[C@H]1CC[C@@]23CCCN2C(=O)CCC[C@H]3C1)N1CCN(c2ccccc2)CC1	nt	nt	-22	nt	nt
Cc1ccnc2c1ccc1c(C)ccnc12	nt	75*	nt	93*	77*
O=C(O)CCCc1nc(-c2ccccc2)no1	-18	-2	14	4	7
C=C(C)Cn1c(SCC(=O)NN=Cc2c(O)ccc3ccccc23)nnc1-c1ccc(Br)cc1	31	nt	9	nt	nt
O=C(N/N=C/c1c(O)ccc2ccccc12)c1cccc(C(F)(F)F)c1	32	74*	4	16	70*
COc1ccc(Cc2nc3ccc(C(=O)N4CCCC4)cc3o2)cc1OC	-11	-26	16	1	-29
SMILES	SRC2 inh	SRC3 inh	NR2F2 inh	LRH-1 inv ag	NCOA1 inh
CN(C)c1ccc(/C=C/c2ccc3ccccc3n2)cc1	nt	64*	nt	63	62*
CN(C)CCNc1ccc(CO)c2sc3ccc(O)cc3c(=O)c12	-203	28	-85	68	79*
Cc1ccc2ccc3ccc(C)nc3c2n1	4	56	21	89*	53
CN(C)c1ccc(C=c2c3ccccc3n3c2cc(-c2ccc(Cl)cc2)[n+]3C)cc1	-28	68*	59*	74*	6
COc1ccc(/C=C2\SC(=S)N(CCC(=O)Nc3ccccc3C(=O)O)C2=O)cc1	11	-17	-3	15	4
CC(NC(=O)Nc1nnc(C(F)(F)F)s1)(C(F)(F)F)C(F)(F)F	22	84*	45*	90*	59
CCC(NC(=O)CN1CCN(c2cccc(OC)c2)CC1)c1ccccc1 (stereo unspecified)	-3	nt	-17	nt	nt
CC1CC(C)CN(S(=O)(=O)c2ccc(C(=O)NCCCn3ccnc3)cc2)C1 (stereo unspecified)	nt	62*	nt	84*	34
CN(C)S(=O)(=O)c1cccc(NC(=S)Nc2cccc3cnccc23)c1	42	34	44*	37	49
COC(=O)[C@]12C[C@H](CC(=O)NCc3cccc4ccccc34)C(=O)N(Cc3cccc4ccccc34)C1=C[C@H](C(C)(C)C)O[C@@H]2C	5	nt	6	nt	nt
Fc1cccc(-c2cc3nc(-c4ccccc4)cc(N4CCC5(CC4)OCCO5)n3n2)c1	17	0	-4	1	-6
c1csc(CNc2ccc3c(c2)OCCO3)c1	39	52	64*	53	54
C=CCn1c(C)cc(C(=O)COC(=O)c2ccc(N)c([N+](=O)[O-])c2)c1C	-39	-70	-40	-139	-102
Cc1nc(-c2cccc(NC(=O)c3ccco3)c2)cs1	-18	6	9	-35	-23
COc1ccc(S(=O)(=O)N2CCOCC2)cc1NC(=O)CCNC(=O)c1ccc([N+](=O)[O-])cc1	48	45	-33	82*	55
CC(=NNc1nc2ccccc2o1)c1cc2ccccc2cn1	10	70*	14	-36	65*
CC(=NNC(=S)Nc1cccc(C)c1)c1ccccn1	32	72*	34	86*	73*
CCOC(=O)[C@]12CCCCC/C=C\1N(Cc1ccc(OC)cc1)C(=O)[C@H]2CC(=O)NCCc1ccccc1OC	17	nt	1	nt	nt
c1ccc(-c2nnc(-c3ccccn3)nc2NC2CCCCC2)cc1	14	78*	-2	67	50
Cc1cccc(NC(=O)Nc2nc3ncccn3c2-c2ccc(F)cc2)c1	4	nt	-12	nt	nt
COc1ccccc1/C=C/C(=O)c1c2c(c(C)[nH]c1=O)CCCC2	58*	65*	4	12	31
CCOc1cccc(/C=N\NC(=O)Cc2cccs2)c1O	-7	nt	-40	nt	nt
Cc1ccc(-c2nc(CSCC(=O)N3CCN(c4ccccn4)CC3)c(C)o2)cc1	3	-1	47*	32	-5
O=C(Nc1ccc(Oc2cccnc2)cc1)C1CCN(Cc2ccccc2)CC1	12	13	11	15	10
CN1CCCCC(NC(=O)c2cccc(C(F)(F)F)c2)C1=O (stereo unspecified)	9	nt	0	nt	nt
COc1ccc(C(=O)C(CN2CCOCC2)c2ccccc2)cc1 (stereo unspecified)	55*	50	-20	19	33
O=C(c1ccc(Cl)c(S(=O)(=O)N2CCCCCC2)c1)N1CCCCC1	-54	-9	11	4	-3
